Reference: PubChem BioAssay
Activity calls are given as the source filed them.

Experiments:
Albumin (Bos taurus) = Albumin (Bos taurus) (UniProt P02769); assay: compounds binding labelled BSA control protein – biochemical, small-molecule microarray, Alexa647 label, 635/667 nm fluorescence, artefact control for SMM control protein annotation, profiling panel (AID 1118); settings: BSA-A647 binding, fluorescence 635 nm, higher = more signal;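 also: score merges 667 nm emission intensity and signal-to-noise per printed compound spot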
Sequence of Albumin (Bos taurus) (P02769 whole entry, looked up): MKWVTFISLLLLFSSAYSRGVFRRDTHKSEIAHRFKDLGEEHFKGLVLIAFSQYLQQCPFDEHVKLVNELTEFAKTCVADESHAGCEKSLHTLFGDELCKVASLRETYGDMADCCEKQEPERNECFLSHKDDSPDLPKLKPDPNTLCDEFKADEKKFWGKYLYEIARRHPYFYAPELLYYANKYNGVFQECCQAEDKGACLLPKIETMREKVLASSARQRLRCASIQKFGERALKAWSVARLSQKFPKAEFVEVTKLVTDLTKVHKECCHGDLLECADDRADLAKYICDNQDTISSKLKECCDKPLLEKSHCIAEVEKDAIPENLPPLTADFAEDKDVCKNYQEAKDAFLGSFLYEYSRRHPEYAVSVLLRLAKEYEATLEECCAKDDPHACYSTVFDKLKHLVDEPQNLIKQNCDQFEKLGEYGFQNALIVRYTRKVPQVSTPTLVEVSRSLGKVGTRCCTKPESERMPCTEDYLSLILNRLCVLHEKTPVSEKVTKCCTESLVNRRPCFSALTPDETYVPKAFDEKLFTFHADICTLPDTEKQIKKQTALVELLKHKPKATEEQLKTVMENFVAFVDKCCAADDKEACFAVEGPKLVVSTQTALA

[1] = probe aXIP binding to arrayed compounds – biochemical, NeuroSMM set, 635/667 nm fluorescence, primary screen (AID 1119); settings: small-molecule microarray, higher = more signal, called active from +8 up or from −8 down;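 also: probe is the protein aXip251-270 applied at 1 µg/mL to compound-printed slides; binding of probe to printed compounds measured as 667 nm fluorescence plus signal to noise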
[2] = probe aNOTCH3 binding on compound microarray – biochemical, small-molecule microarray, 635/667 nm fluorescence, primary screen (AID 1120); settings: higher = more signal;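 also: probe is a biotin-tagged antibody raised against NOTCH3 rather than NOTCH3 protein; score merges spot fluorescence near 667 nm with spot signal to noise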
[3] = probe aNOTCH2 binding on compound microarray – biochemical, small-molecule microarray, 635/667 nm fluorescence, primary screen (AID 1121); settings: higher = more signal;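 also: score merges feature fluorescence read at 667 nm with its signal to noise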
[4] = biological target: Carbonic anhydrase 2 (Homo sapiens) (UniProt P00918); assay: compounds binding carbonic anhydrase 2 – biochemical, small-molecule microarray, Alexa647-labelled CAII, profiling panel (AID 1122); settings: CAII-A647 binding fluorescence, higher = more signal
[5] = COS7 lysate on small-molecule microarray, probe aHis, 635 nm (AID 1123); settings: COS7 cell lysate, fluorescence, higher = more signal;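 also: z-score combines 667nm fluorescence intensity with signal-to-noise per printed compound spot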
[6] = probe aLAP1 signal on lysate-treated microarray – cell lysate, small-molecule microarray, COS7 lysate, primary screen (AID 1124); settings: probe aLAP1, fluorescence, higher = more signal;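 also: lysate comes from COS7 cells expressing LAP1 and is applied at 0.3 µg/mL; score merges spot fluorescence near 667 nm with signal-to-noise over triplicate slides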
Sam68 (KHDRBS1) = assay: compounds binding KHDRBS1 protein – biochemical, small-molecule microarray, 635 nm fluorescence, primary screen (AID 1125); settings: higher = more signal;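 also: score merges 667 nm channel intensity with signal to noise over triplicate slides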
[7] = tested on: Chordin-like protein 2 (CHRDL2); assay: compounds binding chordin-like 2 – biochemical, small-molecule microarray, 635 nm fluorescence, primary screen (AID 1126); settings: fluorescence 635 nm, higher = more signal;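 also: printed compound slides probed with Chrdl2 protein at 4 µg/mL for 1 h at 4 C; score merges 667 nm emission intensity with signal to noise over three replicate slides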
[8] = biological target: Concanavalin-A (Canavalia ensiformis) (UniProt P02866); assay: compounds binding concanavalin A lectin – biochemical, small-molecule microarray, Alexa647 label, 635 nm, artefact control for SMM control protein annotation, primary screen (AID 1127); settings: ConA-A647 binding fluorescence, higher = more signal;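 also: z combines 667 nm emission intensity with signal-to-noise across three replicate slides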
Sequence of Concanavalin-A (Canavalia ensiformis) (P02866 whole entry, looked up): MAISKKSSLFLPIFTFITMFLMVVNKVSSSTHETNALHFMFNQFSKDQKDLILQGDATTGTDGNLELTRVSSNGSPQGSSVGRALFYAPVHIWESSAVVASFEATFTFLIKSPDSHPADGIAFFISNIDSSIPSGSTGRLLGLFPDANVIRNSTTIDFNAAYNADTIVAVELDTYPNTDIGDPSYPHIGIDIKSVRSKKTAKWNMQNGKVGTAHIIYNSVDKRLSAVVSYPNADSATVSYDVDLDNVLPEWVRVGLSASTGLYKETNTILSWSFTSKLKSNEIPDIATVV

Compound	composite z-score (Albumin (Bos taurus))	composite Z-score [1]	composite z-score [2]	composite z-score [3]	composite z-score [4]	composite z-score [5]	composite z-score [6]	composite z-score (Sam68 (KHDRBS1))	composite z-score [7]	composite z-score [8]
CCCC=C(CCC)[C@@H](NC(=O)Oc1ccc(F)cc1)c1ccc(C(=O)OC)cc1	0.673	-0.594 (inactive)	0.209	-0.0817	0.31	1.9	0.0052	1.19	-0.813	0.977
CCOC(=O)C[C@H]1[C@H](OC(=O)Cc2ccc3c(c2)OCO3)[C@@H](NC(=O)c2ccc(-c3ccccc3)cc2)c2cc(OCCCO)ccc2N1C(=O)Cc1ccc(OC)cc1	0.641	0.0844 (inactive)	0.121	0.0126	0.0713	0.365	0.597	0.843	0.236	0.152
COC(=O)[C@@]1(Cc2ccc(OC)cc2)[C@H]2c3cc(C(=O)N(C)C)n(CCN4CNCC4=O)c3C[C@H]2CN1C(=O)c1ccccc1	0.854	-0.704 (inactive)	0.0539	0.0228	0.879	0.287	0.898	-0.668	-0.386	-0.61
COCCOC(=O)N1C(=O)[C@@]2(c3cc(C#Cc4ccc(OC)cc4)ccc31)[C@H](C(=O)N1CCCCCCC1)[C@H]1C(=O)O[C@H](c3ccccc3)[C@H](c3ccccc3)N1[C@@H]2c1ccc(OCCO)cc1	-1.25	3.51 (inactive)	0.872	0.711	0.712	1.49	0.913	1.3	1.48	0.987
CCOC(=O)C[C@H]1[C@H](OC(=O)c2cc3ccccc3oc2=O)[C@@H](NC(=O)Cc2ccc(OC)cc2)c2cc(OCCCO)ccc2N1C(=O)c1ccccc1	0.722	0.311 (inactive)	-0.0324	-0.0986	0.091	0.386	-0.0727	0.687	0.328	-0.256
C=CCNC(=O)[C@H]1[C@@H]2C(=O)O[C@@H](c3ccccc3)[C@@H](c3ccccc3)N2[C@@H](c2ccc(OCCO)cc2)[C@]12C(=O)Nc1ccc(C#CC3=CCCCC3)cc12	0.17	0.0758 (inactive)	-0.0933	-0.0703	0.338	0.999	0.272	1.31	0.105	0.994
COc1ccc(CCNC(=O)[C@@]2(C)c3ccccc3C(=O)N(Cc3cc(F)cc(C(F)(F)F)c3)[C@H]2c2ccc(CO)cc2)cc1	-0.825	0.633 (inactive)	-0.189	-0.054	0.726	1.71	0.54	-0.342	0.126	-0.307
O=C(NCC(F)(F)F)[C@@H]1c2ccccc2C(=O)N(C2CCCCC2)[C@H]1c1ccc(CO)cc1	0.558	0.35 (inactive)	-0.0313	-0.0942	0.667	-0.0286	-0.797	0.314	-0.615	1.11
CCCCN1CC=CC23O[C@@H]4/C=C\CCC(C)OC(=O)C4[C@H]2C(=O)N(CCCCCO)[C@@H]3C1=O (stereo not given in full)	-1.05	0.114 (inactive)	-0.422	-0.126	0.867	-0.427	1.34	-0.287	-1.4	-1.09
COc1ccc([Si](C)(C)[C@H]2[C@H](CCO)O[C@@]3(C(=O)N(C)c4c(Br)cc(C)cc43)[C@@H]2C)cc1	-0.094	-0.303 (inactive)	-0.0596	-0.0793	0.473	1	0.0847	0.953	0.344	1.07
[N-]=[N+]=NCc1ccccc1C[C@@]1(C(=O)NCC(O)CO)N=C(c2ccc(OCCCO)cc2)O[C@@H]1c1ccccc1N=[N+]=[N-] (stereo not given in full)	0.987	1.26 (inactive)	0.318	-0.0814	0.69	3.14	0.791	1.31	-0.655	1.1
CC(C)C(CO)N1C(=O)[C@@H]2[C@H]3C(=O)OCC=C[C@H]3OC23C=CCN(C(C)C)C(=O)[C@@H]13 (stereo not given in full)	-0.457	0.12 (inactive)	-0.149	-0.14	-0.0147	-0.312	-0.313	0.239	0.292	-0.529
CCCC[C@H]1OB(O)C[C@H]2C1=C(COc1ccccc1)C[C@H]1C(=O)N(C)C(=O)[C@H]12	-0.137	-0.252 (inactive)	-0.0046	-0.0596	-0.0293	0.486	0.0594	-0.348	0.497	-0.271
[N-]=[N+]=NCc1ccccc1C[C@]1(C(=O)NCC(O)CO)N=C(c2ccc(OCCCO)cc2)O[C@H]1c1ccccc1 (stereo not given in full)	0.922	-0.321 (inactive)	0.062	-0.0596	0.698	2.57	0.108	-0.236	-0.911	-0.916
COCCCNC(=O)[C@@]1(Cc2ccccc2)N=C(c2ccc(OCCCO)cc2)O[C@H]1c1ccccc1	0.893	1.14 (inactive)	0.374	0.308	0.79	2.9	-0.0127	1.29	-1.1	1.12
N#Cc1ccc(NN2C(C(O)c3c(F)cccc3Cl)C=CC3C(=O)N(c4ccccc4)C(=O)C32)cc1 (stereo not given)	1.09	0.238 (inactive)	-0.095	0.0563	0.396	3.25	1.55	1.29	-0.768	1.13
O=C1O[C@@H](c2ccccc2)[C@@H](c2ccccc2)N2[C@@H](c3ccc(OCCO)cc3)[C@]3(C(=O)Nc4ccccc43)[C@@H](C(=O)NC[C@H](O)c3ccccc3)[C@H]12	0.393	0.312 (inactive)	0.0519	-0.0649	0.549	1.67	0.759	0.989	0.895	0.999
Cc1ccc(S[C@]2(C(=O)NC(C)C)CC(=O)N(Cc3ccccc3Cl)[C@@H]2c2ccc(CO)cc2I)cc1	0.408	0.219 (inactive)	-0.469	-0.168	0.779	1.21	-0.147	0.462	-0.793	-0.139
NCCCCCNC(=O)[C@@H]1C[C@@H]2C(=O)NCC(=O)N2[C@@H]1c1ccc(O)cc1	0.802	0.126 (inactive)	-0.0889	-0.108	0.558	0.899	0.249	1.31	0.831	1.06
C=CCN1C(=O)[C@]2(O[C@H](CCO)[C@@H]([Si](C)(C)c3ccc(OC)cc3)[C@@H]2C)c2cc(N3C(=O)c4cccc5cccc3c45)ccc21	0.634	-0.106 (inactive)	-0.0377	-0.0956	0.542	0.808	0.0553	0.838	0.0493	0.795
COC(=O)[C@@]1(Cc2ccccc2)[C@H]2c3cc(C(=O)N4CCCC4)n(Cc4nc5ccccc5[nH]4)c3C[C@H]2CN1C(=O)c1ccccc1	1.03	0.579 (inactive)	0.537	0.404	0.653	3.34	0.988	1.3	-0.72	0.912
CN1C(=O)C2C=CC(C(O)Cc3ccccc3)N(Nc3ccccc3)C2C1=O (stereo not given)	0.554	-0.193 (inactive)	-0.0311	-0.0196	0.589	3.06	-0.333	-0.0158	-0.513	0.672
COC(=O)C(CC#Cc1ccc2c(c1)[C@]1(C(=O)N2)[C@H](c2ccc(O)cc2)N2[C@H](c3ccccc3)[C@H](c3ccccc3)OC(=O)[C@H]2[C@@H]1C(=O)Nc1nc2ccccc2s1)C(=O)OC	0.847	-0.516 (inactive)	0.138	-0.0454	0.556	2.21	0.445	1.31	0.806	1.12
[N-]=[N+]=NCc1ccccc1C[C@]1(C(=O)O)N=C(c2ccc(OCCCO)cc2)O[C@H]1c1ccccc1N=[N+]=[N-]	0.82	-0.17 (inactive)	0.238	0.0755	0.55	2.64	0.571	1.32	-0.958	1.05
COc1ccc([Si](C)(C)[C@H]2[C@H](CC(=O)N3Cc4ccccc4C[C@H]3CO)O[C@@]3(C(=O)N(Cc4ccc(N5CCC5=O)cc4)c4ccccc43)[C@@H]2C)cc1	0.402	-0.39 (inactive)	-0.0014	0.581	0.516	1.51	1.19	1.29	1.4	1.13
C=C(CCCC)C(=O)CC[C@@H](OC(=O)c1cccnc1)c1ccc(CO)o1	0.477	-0.261 (inactive)	0.205	-0.127	0.618	0.28	0.194	1.31	0.844	1.02
COC(=O)[C@@]1(Cc2ccc(OC)cc2)[C@H]2c3cc(C(=O)N4CCCC4)n(Cc4ccsc4Br)c3C[C@H]2CN1C(=O)c1ccccc1	0.885	0.387 (inactive)	0.527	-0.0677	0.877	2.83	0.0786	0.374	-0.91	0.496
